# Assays:
# Assay in all cases: DAPPL (digital affinity profiling via proximity ligation, sequencing); 10 mM Tris-HCl pH 7.5, 50 mM NaCl, 1 mM DTT, 4% glycerol, room temperature, 30 min; GST-TFs on glutathione beads, 16-mer random dsDNA library, 0.1% formaldehyde crosslink after washing; high values mean tight binding
# Conditions in all cases: protein: recombinant; tags: N-terminal GST; dsDNA, one strand shown
# ETV2 = molecular target: T1, ETV2 (Homo sapiens, UniProt O00321 1-342)
# T1 sequence: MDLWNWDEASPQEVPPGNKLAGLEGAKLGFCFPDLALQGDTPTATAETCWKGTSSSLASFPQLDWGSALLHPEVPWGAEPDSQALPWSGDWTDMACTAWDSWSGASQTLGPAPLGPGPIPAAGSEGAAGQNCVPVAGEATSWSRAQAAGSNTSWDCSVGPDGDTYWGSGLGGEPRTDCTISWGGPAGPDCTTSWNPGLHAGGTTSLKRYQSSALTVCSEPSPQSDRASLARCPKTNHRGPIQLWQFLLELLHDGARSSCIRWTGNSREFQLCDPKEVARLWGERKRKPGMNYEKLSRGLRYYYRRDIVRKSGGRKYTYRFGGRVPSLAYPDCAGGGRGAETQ
# How it was run: (§1)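 Human transcription factors fused to GST were expressed in yeast, captured on glutathione beads, given DNA barcodes and pooled with a GST-only negative control. Pools were incubated with 200 nmole of a 16-mer random double-stranded DNA library in Tris/NaCl/DTT/glycerol buffer at room temperature for 30 min. They were then washed, crosslinked with 0.1% formaldehyde, proximity-ligated (BsaI/T4 ligase, 1 h, 37 °C), PCR-amplified and sequenced on an Illumina NextSeq500. Binding signal is each 6-mer's read frequency for a factor divided by its frequency for the GST control.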
# ELF3 = molecular target: T2, ELF3 (Homo sapiens, UniProt P78545 1-371)
# T2 sequence: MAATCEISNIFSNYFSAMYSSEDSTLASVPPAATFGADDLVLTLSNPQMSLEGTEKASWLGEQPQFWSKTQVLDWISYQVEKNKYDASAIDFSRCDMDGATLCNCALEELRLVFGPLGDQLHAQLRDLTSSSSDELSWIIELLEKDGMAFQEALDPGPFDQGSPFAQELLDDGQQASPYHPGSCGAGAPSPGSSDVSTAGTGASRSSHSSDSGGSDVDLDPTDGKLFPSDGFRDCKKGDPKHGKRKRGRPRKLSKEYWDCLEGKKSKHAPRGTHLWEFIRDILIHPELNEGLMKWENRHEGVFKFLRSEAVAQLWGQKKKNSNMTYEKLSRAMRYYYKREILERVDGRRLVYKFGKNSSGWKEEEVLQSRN
# How it was run: as §1
# ETV1 = ETV1 (Homo sapiens, UniProt P50549 1-477)
# Sequence of ETV1 (P50549 whole entry): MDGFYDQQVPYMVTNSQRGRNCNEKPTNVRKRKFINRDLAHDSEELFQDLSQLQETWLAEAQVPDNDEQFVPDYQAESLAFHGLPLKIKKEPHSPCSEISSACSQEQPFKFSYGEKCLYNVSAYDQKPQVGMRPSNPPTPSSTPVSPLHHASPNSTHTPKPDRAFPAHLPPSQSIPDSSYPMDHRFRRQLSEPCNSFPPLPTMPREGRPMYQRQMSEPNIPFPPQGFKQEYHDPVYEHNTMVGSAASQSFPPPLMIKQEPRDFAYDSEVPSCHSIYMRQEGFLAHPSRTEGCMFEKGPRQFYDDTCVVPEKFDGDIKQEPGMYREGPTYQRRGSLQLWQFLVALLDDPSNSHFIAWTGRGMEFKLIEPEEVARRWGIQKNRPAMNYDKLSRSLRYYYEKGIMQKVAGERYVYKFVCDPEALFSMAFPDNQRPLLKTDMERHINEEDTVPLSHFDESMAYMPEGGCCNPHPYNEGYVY
# How it was run: as §1
# ERF = molecular target: T3, ERF (Homo sapiens, UniProt P50548 1-548)
# T3 sequence: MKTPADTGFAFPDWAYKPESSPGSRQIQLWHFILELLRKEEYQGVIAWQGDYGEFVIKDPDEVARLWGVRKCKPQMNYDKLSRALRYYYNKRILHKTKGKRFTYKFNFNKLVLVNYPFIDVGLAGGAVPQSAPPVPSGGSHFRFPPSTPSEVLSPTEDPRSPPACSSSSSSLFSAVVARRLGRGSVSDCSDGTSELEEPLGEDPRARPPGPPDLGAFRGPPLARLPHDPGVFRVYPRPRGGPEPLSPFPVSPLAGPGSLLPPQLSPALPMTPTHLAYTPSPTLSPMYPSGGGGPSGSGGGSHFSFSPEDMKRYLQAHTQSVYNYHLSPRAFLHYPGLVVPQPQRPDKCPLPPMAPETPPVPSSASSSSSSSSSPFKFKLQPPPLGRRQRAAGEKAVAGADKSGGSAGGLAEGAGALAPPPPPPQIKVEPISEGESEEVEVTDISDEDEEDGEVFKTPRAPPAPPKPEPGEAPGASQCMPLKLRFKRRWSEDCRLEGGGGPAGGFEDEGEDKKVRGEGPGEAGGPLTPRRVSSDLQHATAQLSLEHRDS
# How it was run: as §1
# ETV3L = molecular target: T4, ETV3L (Homo sapiens, UniProt Q6ZN32 1-361)
# T4 sequence: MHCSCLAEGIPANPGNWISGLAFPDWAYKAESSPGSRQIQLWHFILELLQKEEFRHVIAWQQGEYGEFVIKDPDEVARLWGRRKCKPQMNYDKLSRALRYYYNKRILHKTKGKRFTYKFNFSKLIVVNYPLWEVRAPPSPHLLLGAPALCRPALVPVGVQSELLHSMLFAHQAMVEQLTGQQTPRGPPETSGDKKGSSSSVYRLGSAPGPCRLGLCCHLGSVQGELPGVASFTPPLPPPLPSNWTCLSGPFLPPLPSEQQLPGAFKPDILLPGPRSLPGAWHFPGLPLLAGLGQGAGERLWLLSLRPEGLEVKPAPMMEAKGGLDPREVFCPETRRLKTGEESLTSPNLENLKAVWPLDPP
# How it was run: as §1
# ETS2 = molecular target: T5, ETS2 (Homo sapiens, UniProt P15036 1-469)
# T5 sequence: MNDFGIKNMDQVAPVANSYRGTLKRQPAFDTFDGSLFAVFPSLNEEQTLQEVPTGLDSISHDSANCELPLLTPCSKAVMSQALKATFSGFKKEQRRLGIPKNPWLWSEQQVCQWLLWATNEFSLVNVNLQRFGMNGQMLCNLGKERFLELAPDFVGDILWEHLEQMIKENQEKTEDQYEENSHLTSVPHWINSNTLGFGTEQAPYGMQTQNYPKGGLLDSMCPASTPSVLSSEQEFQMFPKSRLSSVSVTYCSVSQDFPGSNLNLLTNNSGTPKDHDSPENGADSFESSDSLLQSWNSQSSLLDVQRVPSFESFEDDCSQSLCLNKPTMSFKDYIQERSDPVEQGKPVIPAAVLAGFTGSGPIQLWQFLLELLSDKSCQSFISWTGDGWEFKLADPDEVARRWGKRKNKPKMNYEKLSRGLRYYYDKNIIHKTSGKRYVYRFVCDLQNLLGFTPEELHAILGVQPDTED
# How it was run: as §1
# SPDEF = molecular target: T6, SPDEF (Homo sapiens, UniProt O95238 1-335)
# T6 sequence: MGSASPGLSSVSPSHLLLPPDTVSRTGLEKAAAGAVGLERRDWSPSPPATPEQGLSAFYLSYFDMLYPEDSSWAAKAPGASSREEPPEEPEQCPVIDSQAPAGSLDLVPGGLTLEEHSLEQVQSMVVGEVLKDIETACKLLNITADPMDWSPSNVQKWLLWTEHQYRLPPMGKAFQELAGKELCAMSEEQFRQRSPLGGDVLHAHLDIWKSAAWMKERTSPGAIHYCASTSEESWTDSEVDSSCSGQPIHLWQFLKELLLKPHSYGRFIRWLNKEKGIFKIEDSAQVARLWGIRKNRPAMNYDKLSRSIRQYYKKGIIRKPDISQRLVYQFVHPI
# How it was run: as §1
# ETV7 = molecular target: T7, ETV7 (Homo sapiens, UniProt Q9Y603 1-341)
# T7 sequence: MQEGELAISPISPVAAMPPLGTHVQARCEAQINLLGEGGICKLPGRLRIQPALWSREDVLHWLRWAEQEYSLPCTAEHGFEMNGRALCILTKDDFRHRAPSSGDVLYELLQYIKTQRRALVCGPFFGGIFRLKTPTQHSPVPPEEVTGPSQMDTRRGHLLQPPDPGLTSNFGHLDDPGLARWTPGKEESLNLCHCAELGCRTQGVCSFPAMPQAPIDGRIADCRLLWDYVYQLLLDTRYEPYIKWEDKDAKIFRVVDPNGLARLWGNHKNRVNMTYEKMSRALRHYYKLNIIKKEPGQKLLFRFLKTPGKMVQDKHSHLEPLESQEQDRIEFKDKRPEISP
# How it was run: as §1
# ETV3 = molecular target: T8, ETV3 (Homo sapiens, UniProt P41162-2 1-143)
# T8 sequence: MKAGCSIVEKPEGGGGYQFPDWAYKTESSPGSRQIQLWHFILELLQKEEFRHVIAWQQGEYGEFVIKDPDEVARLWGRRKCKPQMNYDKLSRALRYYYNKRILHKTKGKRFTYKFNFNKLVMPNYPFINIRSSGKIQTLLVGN
# How it was run: as §1
# ETV6 = ETV6 (Homo sapiens, UniProt P41212 1-452)
# Sequence of ETV6 (P41212 whole entry): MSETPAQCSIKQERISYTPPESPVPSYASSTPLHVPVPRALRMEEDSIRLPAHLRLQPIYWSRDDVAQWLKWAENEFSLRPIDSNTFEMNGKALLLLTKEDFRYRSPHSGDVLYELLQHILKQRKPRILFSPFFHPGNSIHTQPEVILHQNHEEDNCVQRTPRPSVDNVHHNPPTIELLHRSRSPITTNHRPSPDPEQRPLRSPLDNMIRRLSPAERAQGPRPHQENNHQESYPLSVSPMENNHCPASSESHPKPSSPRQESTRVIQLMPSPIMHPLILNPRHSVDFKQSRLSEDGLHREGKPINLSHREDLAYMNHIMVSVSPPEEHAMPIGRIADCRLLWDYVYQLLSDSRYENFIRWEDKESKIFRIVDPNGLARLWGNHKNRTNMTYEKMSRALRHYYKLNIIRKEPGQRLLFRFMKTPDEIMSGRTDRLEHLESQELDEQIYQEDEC
# How it was run: as §1
sequence,measurement,setting,value
CGTAAA,binding signal,ETV2,"1.21 fold enrichment (6-mer frequency, TF over GST control)"
same,binding signal,ELF3,"1.12 fold enrichment (6-mer frequency, TF over GST control)"
same,binding signal,ETV1,"1 fold enrichment (6-mer frequency, TF over GST control)"
same,binding signal,ERF,"1.09 fold enrichment (6-mer frequency, TF over GST control)"
same,binding signal,ETV3L,"1.09 fold enrichment (6-mer frequency, TF over GST control)"
same,binding signal,ETS2,"1.14 fold enrichment (6-mer frequency, TF over GST control)"
same,binding signal,SPDEF,"1.09 fold enrichment (6-mer frequency, TF over GST control)"
same,binding signal,ETV7,"1.08 fold enrichment (6-mer frequency, TF over GST control)"
same,binding signal,ETV3,"1.14 fold enrichment (6-mer frequency, TF over GST control)"
same,binding signal,ETV6,"1.17 fold enrichment (6-mer frequency, TF over GST control)"

# From paper PMC7862700, “An all-to-all approach to the identification of sequence-specific readers for epigenetic DNA modifications on cytosine”
